# Measured values: ChEMBL document CHEMBL3988442, “University of Dundee, Small-Polar-MMV Screening Library” (2021)
# The campaign covered roughly 48,000 compounds. About 13,000 (27%) showed an effect of 50% or more. Some of the results follow.
# Tested on: Wolbachia pipientis
# Assay: Anti-Wolbachia Cell-Based Screen
# Type: functional
# Set-up: scale not given: in the data most compounds retested in dose-response had high values
# Conditions: 5 µM
row,Structure (SMILES),Percent Effect [%]
1,Cc1cccc(C(C(=O)NCCn2cccc2)N(C)C)c1 (stereo not drawn),-2.901
2,Cc1ccc(CNC(=O)c2ccc(S(=O)(=O)N3C[C@@H]4C[C@H]3CN4)cc2)o1,13.35
3,CCc1cc(N2CCSCC2)n2nc(C)c(C)c2n1,8.974
4,O=C1N(c2cccc(F)c2)Cc2nc(=O)[nH]n21,-10.2
5,Cc1ccc2nc(C(=O)N(C)[C@@H]3CC[C@@H](N4CCCC4)[C@@H]3O)cn2c1,129
6,Cc1cc(C)n(CC(=O)N2CCC(NS(=O)(=O)c3ccccc3)CC2)n1,-8.172
7,Fc1cnc(N2CC[C@@H](N3CCOCC3)[C@@H]2Cc2cccnc2)nc1.O=C(O)C(F)(F)F.O=C(O)C(F)(F)F,-8.935
8,Nc1nc2c(c(N3CCSCC3)n1)CCN(Cc1ccccn1)CC2,1.858
9,Cc1nn(C)c2nc(N(C)CCN(C)C3CCCC3)sc12,-5.269
10,CC(C)CN1C[C@H]2C[C@H](C(=O)N3CCCC3)[C@@H](C1)O2.O=C(O)C(F)(F)F,105.1
11,CC(CNC(=O)N1CCS(=O)(=O)CC1)Cc1cccs1 (stereo not drawn),21.62
12,CCN(CC)S(=O)(=O)c1ccc2c(c1)N(Cc1ccccn1)C(=O)CS2,124.5
13,Cc1cnc(N2CC[C@@H]3O[C@@H](COCc4ccccn4)CC[C@@H]32)nc1.O=C(O)C(F)(F)F.O=C(O)C(F)(F)F,7.451
14,COc1nn(C)cc1C(=O)N1CCC(c2nnc(-c3ccsc3)o2)CC1,120.9
15,CCC(CCNCc1cnc(C2CCC2)s1)N1CCCC1=O (stereo not drawn),3.115
16,CC(c1cccnc1)N1CCN(CCc2ccccn2)CC1 (stereo not drawn),-1.072
17,COCCn1ccnc1CN1CCc2[nH]cnc2C1c1ccccn1 (stereo not drawn),80.05
18,CCC(=O)N(CC(N)=O)Cc1cccc(Oc2ccccc2)c1,9.242
19,O=C(Cc1ccn[nH]1)Nc1cncc(Br)c1O,-6.696
20,CCO[C@@H]1CC[C@H]2[C@H]1OCCN2C(=O)CC1=CCCCC1,124.5
21,COCC(=O)NCc1cc2n(n1)CCCN(CCCC1CCCC1)C2,3.539
22,CCc1nc(CNc2ccc(-c3nc(C4CC4)no3)cn2)no1,-0.6483
23,COC(=O)C(NC(=O)COC1CCCCC1)c1ccccc1 (stereo not drawn),3.192
24,CC(c1nc(C(C)(C)C)no1)N1CCN(C(=O)CN2CCOCC2)CC1 (stereo not drawn),87.21
25,Cn1c(Cn2cccn2)nnc1C1CCCN(c2ccncc2)C1 (stereo not drawn),-11.32

row,Structure (SMILES),Percent Effect [%]
1,Cc1ncc(CC(=O)N2CCCCC2CCN2CCCC2)c(=O)[nH]1 (stereo not drawn),-18.36
2,CC(C)C(=O)NCc1cc(Br)ccc1F,-9.372
3,CCC(Nc1ccc(Oc2ccccc2OC)cc1)C(N)=O (stereo not drawn),11.69
4,O=C(CCCc1ccccn1)N1CCCC1c1noc(C2CC2)n1 (stereo not drawn),105.7
5,O=C(O)C(F)(F)F.O=C(c1cscn1)N1CCCC2(CCN2Cc2cccc(F)c2)C1 (stereo not drawn),96.65
6,CN(CCn1ccc2ccccc21)C(=O)Cc1nnn[nH]1,-2.882
7,O=S(=O)(Nc1ccc(N2CCOCC2)cn1)c1cccc(F)c1,2.193
8,CCc1ccc(C2CCCCCN2C(=O)CNC(=O)NC2CC2)o1 (stereo not drawn),-27.64
9,COc1nn(C)c2c1CCCN(C(=O)c1cccc(C)n1)C2.O=C(O)C(F)(F)F,98.8
10,Cc1nc(CC(=O)NCCN2CCC(c3ccccc3C)C2)cs1 (stereo not drawn),-10.54
11,Cc1nc(C)c(C(=O)N2CCc3cc(F)ccc3C2C)o1 (stereo not drawn),-9.87
12,CC(=O)N1CCC(C)(c2nc(C)no2)CC1,134.3
13,COc1c(F)ccc(C(=O)N2CC[C@H](CO)[C@@H](O)C2)c1F,0.1381
14,N#Cc1ccccc1C(=O)N1C[C@@H](CN2CCCCC2)[C@@H](CO)C1,-9.135
15,COc1ccc(C(=O)NCCN2CCC(c3cccs3)CC2)cc1OC,108.4
16,Cn1ccnc1CN1CCCN(C(=O)c2ccc3c(c2)OCO3)CC1,100.5
17,CC(C)CC(=O)N1CC[C@@H]2CN(CC(=O)N(C)C)S(=O)(=O)[C@@H]2CC1,-34.28
18,COC(=O)C1CN(Cc2ccccc2C(C)(C)C#N)CCO1 (stereo not drawn),1.007
19,CCN(CC)c1ccc(CNS(=O)(=O)C2CCOCC2)cc1F,0.7913
20,Cc1cnc(N2CCOC3(COCCN(c4nccs4)C3)C2)nc1 (stereo not drawn),7.245
21,Cc1ccc(CN2CC[C@H]3OCC[C@@H](C(=O)NCC4CC4)[C@@H]3C2)s1.O=C(O)C(F)(F)F,-8.513
22,COCCOC[C@]1(CNCc2cccc(OC)c2)C[C@@H](O)[C@@H](O)C1.Cl,2.999
23,COc1cc(N2C[C@@H](C)[C@](O)(C3CC3)C2)ncn1,-12.89
24,O=C(CC1CCCO1)Nc1ccc2c(ccn2CCN2CCOCC2)c1 (stereo not drawn),-5.067
25,CC(C)(O)CCc1ccc(C(=O)NCCC2CCOC2)cc1 (stereo not drawn),-23.58

row,Structure (SMILES),Percent Effect [%]
1,NC(=O)c1cccc(CC2CCN(C(=O)CCCN3CCOCC3)C2)c1 (stereo not drawn),-2.023
2,CC(C)Nc1ncc(CN2C[C@@H](CN3CCC(O)CC3)[C@@H](CO)C2)cn1,-6.538
3,O=C(O)C(F)(F)F.O=C1[C@H]2CN(C3CCOCC3)C[C@H]2CN1Cc1cccc(F)c1,-0.9945
4,COCCNC(=O)NCCc1ccn(-c2ccccc2)n1,4.023
5,CN1Cc2c(C(=O)Nc3cccnc3)ncn2-c2ccccc2S1(=O)=O.O=C(O)C(F)(F)F,-4.618
6,CC(C)c1cc(NC(=O)c2ccc(C(=O)NC(C)(C)C)cc2)[nH]n1,-2.024
7,CNC(=O)c1ccc(C(=O)N2CCCC(n3nc(C)cc3C)C2)cn1 (stereo not drawn),97.01
8,CN(C(=O)c1cccc(C(=O)NS(C)(=O)=O)c1)c1ccccc1,-9.633
9,CNc1cc(C)nc(N2CCC3(CC2)[C@H](O)C[C@@H]3OCCN(C)C)n1,-28.04
10,CCc1noc(CN(CCc2ccccc2)C2CCN(C)CC2)n1,1.802
11,O=C(C1CC(F)(F)C1)N1C[C@@H]2CN(CC3CC3)CCO[C@@H]2C1.O=C(O)C(F)(F)F,110.9
12,CN1CCN2CCN(Cc3cnc(NCc4ccccc4)nc3)CC2C1 (stereo not drawn),2.574
13,CC(C)N1c2sc(-c3ccccc3)nc2CC1C(=O)NCCCO (stereo not drawn),3.342
14,CCC(NC(=O)c1cc(CC(C)C)nn1C)c1ccnn1C (stereo not drawn),9.016
15,COc1ccccc1[C@@H]1CN(Cc2cc(C(C)(C)C)[nH]n2)C[C@H]1C(=O)O,-3.476
16,FC(F)(F)Cn1ccnc1CN1CCOC(Cn2cccn2)C1 (stereo not drawn),-0.9498
17,Nc1c(N2CCCCC2)ncnc1N1CCOCC1,114.1
18,CC(C)(C)c1n[nH]c(C2CN(C(=O)CCc3cscn3)CCO2)n1 (stereo not drawn),-3.136
19,Cc1nc(CN2C(=O)C[C@H]3[C@H]2CCN3C2CCOC2)cs1.O=C(O)C(F)(F)F (stereo partly drawn),104.4
20,O=C(N1CCOCC1)N1CCN(c2ccncc2Cl)CC1,-18.06
21,CCN1CCC(CNS(=O)(=O)N2CCc3ccccc3C2)C1 (stereo not drawn),5.13
22,Cc1nc2cc(C3CCCCN3C(=O)C3CC3)nn2c(O)c1C (stereo not drawn),136.9
23,CC(C)NC(=O)c1nc2c(s1)CCCN2c1ccccc1,7.229
24,CCC1CN(CCCO)c2ccccc2O1 (stereo not drawn),49.62
25,O=C(CCc1ccccn1)N1CCCC(n2cncn2)C1 (stereo not drawn),108

row,Structure (SMILES),Percent Effect [%]
1,O=C(NC[C@H]1OC[C@@H](NC2CCC(F)(F)CC2)[C@@H]1O)c1ccccc1,-10.21
2,CNC(=O)Cc1noc(Cc2ccc3c(c2)CCCC3)n1,11.56
3,Cc1ccc2c(n1)N(CCN(C)C)CCN(C(=O)c1cccs1)C2.O=C(O)C(F)(F)F.O=C(O)C(F)(F)F,-13.61
4,Cc1noc(C)c1CN1CCn2cc(CN3CCCC3)nc2C1.O=C(O)C(F)(F)F.O=C(O)C(F)(F)F,117.4
5,CC(NC(=O)CCn1c(=O)oc2ccccc21)c1ccccn1 (stereo not drawn),132.8
6,Cc1nnc(NCc2ccc(Br)cc2)o1,-15.89
7,CN(C(=O)c1cccc(C(=O)NCC(F)(F)F)c1)c1ccccc1,-5.375
8,COc1ncccc1CN1CCN(c2noc(C(C)C)n2)CC1,-8.091
9,CCCc1nc(C)c(C(=O)NC2CCN(C3CC3)C2)s1 (stereo not drawn),4.49
10,O=C(CCc1ccco1)NS(=O)(=O)Cc1ccon1,-7.253
11,c1cc(CN2C[C@@H]3OCCN(CC4CCCO4)[C@@H]3C2)co1 (stereo partly drawn),-2.91
12,CC(O)(CNc1ccccn1)c1ccccc1 (stereo not drawn),12.1
13,COCCN1CCN(Cc2ccc(Cl)cc2)[C@H]2CS(=O)(=O)C[C@H]21,3.262
14,CC1N(c2cnn(C)c2)C(=O)COC12CCN(c1ccccn1)CC2.O=C(O)C(F)(F)F (stereo not drawn),138.6
15,CCCc1nc(C)c(C(=O)NCc2ccc(C)n2C)s1,17.26
16,CC(C)N1CCC(CN2CCn3nc(CNC(=O)N(C)C)cc3C2)CC1,6.322
17,Cc1cc(NC(=O)c2ccc(N3CCOCC3)c(C)c2)[nH]n1,7.693
18,CCN1CCCC12CCN(C(=O)c1ccsc1)CC2.O=C(O)C(F)(F)F,-19.39
19,NC(=O)CN(Cc1cccc(Oc2ccccc2)c1)C(=O)C1CC1,0.4693
20,CCc1nc(C)sc1CN1CC[C@](O)(CC)[C@H](O)C1,116.1
21,Cc1cc(C)nc(Nc2nccnc2C2CCCN(C(CO)CO)C2)n1 (stereo not drawn),89.81
22,CCCN(c1ccccc1C(=O)O)S(=O)(=O)c1cccc2cccnc12,-16.07
23,CCn1cc(CN2CCC(c3[nH]ncc3S(C)(=O)=O)C2)cn1 (stereo not drawn),105.5
